Screening data (PubChem BioAssay)
This is a sample that favours compounds with a hit; in the whole collection about 7.9% have one here.
SW480 rereplic – induces DNA re-replication in SW480 colon adenocarcinoma cells; Potency, µM (titrated, usually from 46.1 µM), most hits filed as activators; 1.8% of 340,000 active; SW480 DNA re-replication, Hoechst DNA content imaging, 48 h; also: nearly all actives have a fitted effect of over 55% in size
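SW480 cells exposed to compounds for 48 hr at 37 C, 5% CO2, then Hoechst-stained 40 min. Nuclear DNA content imaged by fluorescence scanning (405 nm excitation, 500-530 nm emission); re-replication scored as increased high-intensity nuclei.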
HT1080 IDH1KD tx – toxicity to HT-1080 IDH1 knockdown cells (counter line) | AID 686971 | HT-1080 IDH1 knockdown viability, ATP luminescence, 48 h | 2% of 360,000 active | Potency, µM (highest dose often 46.1 µM), hits mostly cytotoxic
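IDH1KD HT-1080 cells, 750/well, RPMI + 5% FBS; compound pinned after 2 h settling; 48 h, 37 °C; CellTiter-Glo luminescence; % activity normalised to DMSO and no-cell wells; curves fitted, classed by r2 and efficacy.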
HT1080-NT tox – kills 2HG-producing HT-1080-NT fibrosarcoma cells; HT-1080-NT fibrosarcoma viability, CellTiter-Glo ATP luminescence, 48 h; Potency, µM (titrated, usually from 46.1 µM), usual class: cytotoxic; 1.6% of 360,000 active;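 also: NT is the 2HG producing partner of a matched IDH1 knockdown line; nearly all actives have a fitted effect of over 55% in size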
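Fibrosarcoma NT cells, 750 per well in 5% FBS RPMI, were exposed to compound for 48 hours. Viability: CellTiter-Glo luminescence.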
KB-V1 MDR tox – kills drug-selected multidrug resistant KB-V1 cells; KB-V1 MDR cells viability, CellTiter-Glo, 72 h; Potency, µM (series often up to 46.1 µM), most hits filed as cytotoxic; 3.4% of 400,000 active; AID 1347076; also: nearly all actives have a fitted effect of over 60% in size
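KB-V1, DMEM (no phenol red) + 10% FBS; cpd pin-transferred, titration series; 72 h, 37 degrees C; CellTiter-Glo, luminescence. Data normalized, curve-fit.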
MCF10A rerep – induces DNA re-replication in MCF 10a normal breast cells; MCF 10A DNA re-replication, Hoechst nuclear intensity, 48 h; Potency, µM (doses to about 46.1 µM), hits mostly activators; 2.9% of 350,000 active; AID 624296; also: nearly all actives have a fitted effect of over 50% in size
KB-3-1 tox – KB-3-1 parental cell cytotoxicity | KB-3-1 viability, CellTiter-Glo ATP luminescence, 72 h | 1.4% of 400,000 active | Potency, µM (series often up to 46.1 µM), most hits filed as cytotoxic; also: nearly all actives have a fitted effect of over 60% in size
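Cells are dispensed, compounds pinned in, plates held at 37 °C for 72 h, then CellTiter-Glo is added and luminescence read after 10 minutes. Cell line: parental KB-3-1 in phenol-red-free DMEM, 10% FBS.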
A number is an active result. Calls follow the shape of the dose curve; as a rule, active = well fitted curve in the direction sought with a large enough effect; inconclusive = small, poorly fitted or top-dose-only effect, or another doubt; inactive = no such curve, though single readings can be large; an effect the other way counts as inactive or inconclusive.

For O=S(=O)(NC1CCCCC1N1CCN(c2ccc(F)cc2)CC1)c1ccccc1 (stereo not given) the results were SW480 rereplic inactive, HT1080 IDH1KD tx inactive, HT1080-NT tox inactive, KB-V1 MDR tox inactive, MCF10A rerep 26µM and KB-3-1 tox inactive.
Screening O=C1NC(Cc2ccc(O)cc2)c2nc3ccc(Cl)cc3c(=O)n2-c2cc3ccccc3cc21 (stereo not given) returned HT1080 IDH1KD tx inconclusive, HT1080-NT tox 15µM, KB-V1 MDR tox inconclusive and KB-3-1 tox inconclusive.
CC1CCCCN1CCNC(=O)c1ccc2c(=O)n(CCc3ccccc3)c(=O)[nH]c2c1 (stereo not given) was read as SW480 rereplic inactive, HT1080 IDH1KD tx inactive, HT1080-NT tox inactive, KB-V1 MDR tox inactive, MCF10A rerep inactive and KB-3-1 tox 20.6µM.
Cc1nc(N)nc(Nc2ccc(Cl)cc2)c1Br was read as SW480 rereplic inactive, HT1080 IDH1KD tx inconclusive, HT1080-NT tox inconclusive, KB-V1 MDR tox 21µM, MCF10A rerep inactive and KB-3-1 tox inconclusive.
`COc1cccc(C(=O)NC2=NC(c3ccccc3F)CC(=O)N2)c1` (stereo not given) gave KB-V1 MDR tox inactive and KB-3-1 tox inactive.
For COc1cc(C(=O)Nc2ccc(Br)cc2C(=O)c2cc(OC)c(OC)c(OC)c2)cc(OC)c1OC the results were SW480 rereplic 16µM, HT1080 IDH1KD tx inconclusive, HT1080-NT tox inconclusive, KB-V1 MDR tox inconclusive, MCF10A rerep 21µM and KB-3-1 tox inconclusive.
Screening COc1ccc(S(=O)(=O)Nc2ccccc2OC)cc1NC(=O)Cc1cccs1 returned SW480 rereplic inactive, HT1080 IDH1KD tx inactive, HT1080-NT tox inactive, KB-V1 MDR tox inactive, MCF10A rerep inactive and KB-3-1 tox inactive.
Cc1ccc(N2CC(C(=O)Nc3ncc([N+](=O)[O-])s3)CC2=O)cc1 (stereo not given) was read as SW480 rereplic inactive, HT1080 IDH1KD tx inactive, HT1080-NT tox inconclusive, KB-V1 MDR tox inactive, MCF10A rerep inactive and KB-3-1 tox inactive.
Screening COc1cc(C2C(C#N)=C(N)Oc3cc(N(C)C)ccc32)cc2c1OCO2 (stereo not given) returned SW480 rereplic inactive, HT1080 IDH1KD tx inconclusive, HT1080-NT tox 0.199µM, KB-V1 MDR tox 0.0164µM, MCF10A rerep inconclusive and KB-3-1 tox 0.82µM.
For CC(=O)Nc1cccc(NC(=O)CSc2nc(C)c(C)c(C)c2C#N)c1 the results were SW480 rereplic inactive, HT1080 IDH1KD tx inactive, HT1080-NT tox inactive, KB-V1 MDR tox inconclusive, MCF10A rerep inactive and KB-3-1 tox inactive.
Screening C[n+]1ccc(/C=C/c2cc[n+](C)c3ccccc23)c2ccccc21 returned KB-V1 MDR tox inactive and KB-3-1 tox inconclusive.
Screening Cc1cccc(Cn2c(SCc3ccc(C(=O)NCCc4ccccc4)cc3)nc3ccncc32)c1 returned KB-V1 MDR tox inactive and KB-3-1 tox inconclusive.
`O=C(NC(=S)Nc1ccccc1Br)C1CCCCC1` gave SW480 rereplic inactive, HT1080 IDH1KD tx inactive, HT1080-NT tox inactive, KB-V1 MDR tox 16.4µM, MCF10A rerep inconclusive and KB-3-1 tox inactive.
Screening Cc1ccc2oc(=O)c3cc(C(=O)N4CCN(c5ccccc5)CC4)sc3c2c1 returned KB-V1 MDR tox inactive and KB-3-1 tox inactive.
`C/C(N)=C(/C#N)C(=O)CSc1nnc(-c2ccc3c(c2)OCO3)o1` gave SW480 rereplic 12µM, HT1080 IDH1KD tx inactive, HT1080-NT tox inactive, KB-V1 MDR tox inactive, MCF10A rerep inactive and KB-3-1 tox inactive.
For C(=N\N1CCN(C2c3ccccc3-c3ccccc32)CC1)/c1ccncc1 the results were SW480 rereplic inactive, HT1080 IDH1KD tx inactive, HT1080-NT tox inactive, KB-V1 MDR tox inactive, MCF10A rerep inconclusive and KB-3-1 tox inactive.
Cc1cc(C(=O)COc2ccccc2C(N)=O)c(C)n1CC1CCCO1 (stereo not given) was read as SW480 rereplic inactive, HT1080 IDH1KD tx inconclusive, HT1080-NT tox inconclusive, KB-V1 MDR tox 4.6µM, MCF10A rerep inactive and KB-3-1 tox inactive.
For COc1cc(/C=C(\C#N)C(=O)NC2CCCCC2C)ccc1OS(=O)(=O)c1ccc(C)cc1 (stereo not given) the results were SW480 rereplic inconclusive, HT1080 IDH1KD tx inconclusive, HT1080-NT tox inconclusive, KB-V1 MDR tox inactive, MCF10A rerep 18µM and KB-3-1 tox inconclusive.
CC(C)C1CC(CCNCc2ccc3c(c2)OCO3)(c2ccccc2)CCO1 (stereo not given) was read as SW480 rereplic inconclusive, HT1080 IDH1KD tx 26µM, HT1080-NT tox 18µM, KB-V1 MDR tox inconclusive, MCF10A rerep inconclusive and KB-3-1 tox inconclusive.
`COc1cc(CCC(=O)Nc2ccc(S(=O)(=O)N3CCCC3)cc2)cc(OC)c1OC` gave SW480 rereplic inactive, HT1080 IDH1KD tx inactive, HT1080-NT tox inactive, KB-V1 MDR tox inactive, MCF10A rerep inactive and KB-3-1 tox inactive.
`COc1ccc(N2CCN(CCCn3c(=S)[nH]c4ncccc4c3=O)CC2)cc1` gave SW480 rereplic inactive, HT1080 IDH1KD tx inactive, HT1080-NT tox inactive, KB-V1 MDR tox inactive, MCF10A rerep inactive and KB-3-1 tox 6.5µM.
Screening COCCNC(=O)c1onc(CSc2ccccc2)c1C(=O)NCCOC returned SW480 rereplic inactive, HT1080 IDH1KD tx inactive, HT1080-NT tox inactive, KB-V1 MDR tox inactive, MCF10A rerep inconclusive and KB-3-1 tox inactive.
Screening O=S(=O)(Nc1ccc2c(c1)nc1n2CCN(Cc2ccccc2)C1)c1ccc(F)cc1 returned SW480 rereplic inactive, HT1080 IDH1KD tx inactive, HT1080-NT tox inactive, KB-V1 MDR tox inactive, MCF10A rerep inactive and KB-3-1 tox inconclusive.
C=CCc1c(C)nc(C)nc1N/N=C/c1ccccc1O was read as SW480 rereplic 11.6µM, HT1080 IDH1KD tx inactive, HT1080-NT tox inactive, KB-V1 MDR tox 7.31µM, MCF10A rerep inactive and KB-3-1 tox inactive.
COc1ccc2[nH]c3c(c2c1)CCN1C(=O)N([C@@H](C)C(=O)NCc2ccc(F)cc2)C(=O)[C@]31C was read as SW480 rereplic inactive, HT1080 IDH1KD tx inactive, HT1080-NT tox inactive, KB-V1 MDR tox inactive, MCF10A rerep inactive and KB-3-1 tox inactive.
`Cc1c(C=Nc2ccc(S(=O)(=O)N(C)C)cc2)c(O)[nH]c(=O)c1C#N` gave SW480 rereplic inactive, HT1080 IDH1KD tx inactive, HT1080-NT tox inactive, KB-V1 MDR tox inactive, MCF10A rerep inactive and KB-3-1 tox inactive.
For COc1ccc(-c2cnc3c(NC(C)=O)cc(-c4ccsc4)cn23)cc1OC the results were HT1080 IDH1KD tx inactive, HT1080-NT tox inactive, KB-V1 MDR tox inconclusive and KB-3-1 tox inactive.
